Experimental findings from PubChem BioAssay AID2551 (National Center for Advancing Translational Sciences (NCATS), 2010) are described below.

Screen size: about 310,000 compounds; about 17,000 (5.5%) were called active. About 11% were inconclusive and are not listed. Calls come from the whole dose curve; as a rule, active = well fitted inhibition curve with a large enough effect; inconclusive = small, poorly fitted or top-dose-only effect, or effect the other way; inactive = no such curve, though single readings can be large or run the other way. The entries come from a sample that favours actives as a whole. A call without a number means that no potency is given here.
Potency is the fitted concentration of half-maximal effect.

Nuclear receptor ROR-gamma (Mus musculus), sequence (P51450 whole entry, looked up, the tested form may be a part): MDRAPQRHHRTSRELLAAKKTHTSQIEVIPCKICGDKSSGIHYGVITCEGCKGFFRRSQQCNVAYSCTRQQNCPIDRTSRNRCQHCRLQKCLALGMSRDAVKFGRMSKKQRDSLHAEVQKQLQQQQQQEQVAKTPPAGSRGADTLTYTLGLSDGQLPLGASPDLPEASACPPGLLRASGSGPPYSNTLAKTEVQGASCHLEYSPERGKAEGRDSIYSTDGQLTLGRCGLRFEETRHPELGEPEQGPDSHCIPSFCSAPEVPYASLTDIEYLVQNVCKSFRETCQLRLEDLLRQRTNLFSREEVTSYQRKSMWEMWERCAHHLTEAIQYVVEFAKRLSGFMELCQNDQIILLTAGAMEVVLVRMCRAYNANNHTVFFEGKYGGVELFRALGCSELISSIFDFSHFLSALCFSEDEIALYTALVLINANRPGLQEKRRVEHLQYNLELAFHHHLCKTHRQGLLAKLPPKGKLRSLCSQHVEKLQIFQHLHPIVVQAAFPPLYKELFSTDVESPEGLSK

The assay addresses Nuclear receptor ROR-gamma (Mus musculus) (UniProt P51450). Kind of assay: qHTS for inhibitors of ROR gamma transcriptional activity. Note: nearly all actives have a fitted effect of over 60% in size. The conditions noted are these: Drosophila S2 Gal4-RORgamma UAS-luciferase reporter, 20 h; series mostly up to 53.6 µM. An outline of the steps: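 In this cell-based reporter format, copper sulfate (700 uM final) drives Gal4–ROR gamma fusion expression from a metallothionein promoter in Drosophila Schneider cells; compounds preincubated 1 hr, reporter read after 20 hr at ambient temperature.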
Turning to `Cc1ccc(C(C(=O)NCC2CCCO2)N(C(=O)c2snc(C(N)=O)c2N)c2ccc(C(C)C)cc2)o1` (stereo unspecified), the Potency result is “inactive”.

In the case of `CCOc1ccc(C(O)Cc2nc3ccccc3n2C)cc1` (stereo unspecified), the Potency result was “inactive”.

Turning to `COc1cc(/C=C2\SC(=O)NC2=O)ccc1OCc1ccc(Cl)nc1`, the Potency entry is “inactive”.

For the molecule `O=C(CNC(=O)c1ccccc1)NCC(=O)OCc1ccc(Cl)cc1`, the Potency entry was “inactive”.

For the molecule `O=C(/C=C/c1ccc2c(c1)OCCO2)c1ccc(O)cc1`, the Potency was 1.26 µM (active).

Regarding `O=C(/C=C/c1ccco1)NC(=S)N1CCCCC1`, the Potency is 3.98 µM (active).

Regarding `COCCN(CCOC)S(=O)(=O)c1ccc(/C(O)=C(\C#N)c2nc3ccccc3[nH]2)cc1`, the Potency was 12.6 µM (active).

For `CC(=O)/C(=N\Nc1ccc(Cl)cc1Cl)Sc1cccc2cccnc12`, the Potency was 3.16 µM (active).

As to `CCOC(=O)CC1COCCN1C(=O)c1cc(COc2ccc(F)c(F)c2)on1` (stereo unspecified), the Potency result is “inactive”.

With `CCOCCCN1C(=O)C2C(C(=O)Nc3ccc(OCC)cc3)C3C=CC2(O3)C1C(=O)NC1CCCCC1` (stereo unspecified), the Potency entry was “inactive”.

Regarding `O=[N+]([O-])c1cc(Cl)cc(/C=N/NC(=S)Nc2cc(S(=O)(=O)N3CCOCC3)ccc2Cl)c1O`, the Potency entry was “inactive”.

Take `O=C(Nc1ccccc1F)c1ccc2c(c1)OCO2`: the Potency entry was “inactive”.

On to `COc1ccc(-c2cc(C(F)(F)F)nc(SCC(=O)Nc3ccc4c(c3)OCO4)n2)cc1OC`, for which the Potency result was “inactive”.

With `O=c1[nH]c(CN2CCOCC2)nc2cc(Cl)ccc12`, the Potency entry is “inactive”.

On to `O=C(Nc1ccc(Cl)cc1)c1cccc(OC(=S)N2CCOCC2)c1`, for which the Potency result was “inactive”.

`COc1cc(/C=N/N2CCN(c3ccccc3)CC2)ccc1OC(C)=O`: the Potency result is “inactive”.

As for `COC(c1ccccc1)(c1ccccc1)C(Oc1nc(C)cc(C)n1)C(=O)O` (stereo unspecified), the Potency result is “inactive”.

Turning to `CN(C)C(=O)CCC(=O)N1CCCCC1C(=O)Nc1ccc(Oc2ccccc2F)cc1` (stereo unspecified), the Potency result is “inactive”.

For `CNC(=S)NNC(=O)c1cccn(Cc2ccccc2)c1=O`, the Potency entry is “inactive”.

In the case of `CCOC(=O)C1(Cc2ccccc2C)CCCN(S(C)(=O)=O)C1` (stereo unspecified), the Potency entry is “inactive”.

On to `Cn1c(CCc2ccccc2)nnc1SCC(N)=O`, for which the Potency result was “inactive”.

For `Cc1ccc(N(CC(=O)NCC2CCCO2)C(=O)CNS(=O)(=O)c2ccc(Cl)cc2)cc1` (stereo unspecified), the Potency result was “inactive”.

`CN(NS(=O)(=O)c1cccs1)c1ncc(C(F)(F)F)cc1Cl`: the Potency is 5.62 µM (active).

`CC(=O)N(Cc1cc(=O)[nH]c2ccccc12)c1ccc(C)cc1C`: the Potency result was “inactive”.

For `CCOC(=O)CCNC(=O)N1CCCC(C(=O)c2ccccc2SC)C1` (stereo unspecified), the Potency entry is “inactive”.

Consider `Clc1ccc(-c2nnc(-c3ccccc3)nc2N2CCSCC2)cc1`, for which the Potency result was “inactive”.

Take `CCOC(=O)c1c(C)[nH]c(C)c1S(=O)(=O)N(C)CC(=O)Nc1ccccc1C`: the Potency result was “inactive”.

On to `CCOC(=O)COc1nc(C)cc(C(F)(F)F)c1C#N`, for which the Potency result was “inactive”.

With `COc1cccc(C(=O)Nc2ccc(NC(=O)c3ccco3)cn2)c1`, the Potency entry was “inactive”.

For the molecule `Cc1ccc(C(=O)N/C(=C\c2ccc(F)cc2)C(=O)NCCN2CCOCC2)cc1`, the Potency entry is “inactive”.

As for `O=C(NCC(=O)N1CCN(c2ccccc2O)CC1)c1ccc2ccccc2c1`, the Potency entry is “inactive”.
